“And” between values parts separate entries of the source, which are not always exact repeats. Equal entries are not always repeated. Results filed as inconclusive are left out. The source holds several records for some structures; these can differ, active in one and inactive in another. Values without a mark were called inactive. The source made the active and inactive calls. Unless noted, calls come from the whole dose curve; as a rule, active = well fitted curve in the direction sought with a large enough effect; inconclusive = small, poorly fitted or top-dose-only effect, or another doubt; inactive = no such curve, though single readings can be large; an effect the other way counts as inactive or inconclusive.
What was measured:
[1] = target: Cellular tumor antigen p53 (Homo sapiens) (UniProt P04637); experiment: Primary qHTS for small molecule compounds that upregulate eGFP-tagged delta133p53alpha (in N-terminal) cells. (AID 2060322); details: NCI-H358 eGFP-delta133p53alpha fluorescence, 24 h; activation: hits give high values; note: nearly all actives have a fitted effect of over 75% in size; note: potency is the fitted concentration of half-maximal effect;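 for activation: cells pre-induced with doxycycline then dosed without doxycycline; series mostly up to about 56 µM; 0% = DMSO vehicle and 100% = reference activator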
Summary of the method: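 NCI-H358 cells pre-induced 24 h with 10 ng/ml doxycycline for eGFP-delta133p53alpha, plated dox-free and exposed 24 h at 37C to titrated compounds. Fixed, Hoechst-stained; gated GFP peak intensity by laser scanning cytometry, normalized to DMSO (0%) and 57.5 uM 5-azacytidine (100%).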

[2] = target: Cellular tumor antigen p53 (Homo sapiens) (UniProt P04637); experiment: Primary qHTS for small molecule compounds that upregulate eGFP-tagged delta133p53alpha (in C-terminal) cells. (AID 2060324); note: potency is the fitted concentration of half-maximal effect
Summary of the method: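 Readout: filtered GFP peak intensity of gated cells (laser scanning cytometer), normalized plate-wise to intraplate controls, DMSO wells = 0% activity. Cells: NCI-H358 D133p53a-eGFP, dox 100 ng/ml 24 h beforehand, then compound 24 h, 37 °C.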

[3] = target: Aldehyde dehydrogenase, mitochondrial (Homo sapiens) (UniProt P05091); experiment: qHTS for Inhibitors of the Aldehyde Dehydrogenase Family (ALDH2) Validation screens (AID 2061302; active = well fitted inhibition curve with a large enough effect; title and protocol of this record describe different tests;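 note: plate controls were DMSO vehicle for no effect and maximal DPI positive control response for full effect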)
[4] = target: Retinaldehyde dehydrogenase 3 (Homo sapiens) (UniProt P47895); experiment: qHTS for Inhibitors of the Aldehyde Dehydrogenase Family (ALDH1A3) Validation screen (AID 2061312); note: % is set by controls: 0 for no effect and ±100 for the full control effect; nearly all actives have a fitted effect of over 45% in size
[5] = BET inhibitor-based combinations targeting novel dependencies in MECOM-rearranged (r) AML: SET-2 cell line (AID 2202231); details: SET-2 AML cells viability, CellTiter-Glo luminescence, 48 h; viability: hits give low values, concentration not given here; note: nearly all actives have a fitted effect of over 35% in size; note: potency is the fitted concentration of half-maximal effect;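 for viability: plate controls were DMSO treated cells for no effect and wells without cells for full effect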
Summary of the method: (§1)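 Here, 11-point titrations of each agent were applied to 500 seeded cells and incubated 48 hr; CellTiter-Glo signal, scaled against DMSO and empty wells, was integrated as AUC, then Z-scored within the individual line.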

[6] = BET inhibitor-based combinations targeting novel dependencies in MECOM-rearranged (r) AML: OCI-AML3 cell line (AID 2202232); details: Potency: OCI-AML3 viability; note: nearly all actives have a fitted effect of over 35% in size; note: potency is the fitted concentration of half-maximal effect
Summary of the method: as §1

[7] = BET inhibitor-based combinations targeting novel dependencies in MECOM-rearranged (r) AML: MV-4-11 cell line (AID 2202233); note: potency is the fitted concentration of half-maximal effect; nearly all actives have a fitted effect of over 45% in size
Summary of the method: (§2)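 Normalized to DMSO and empty-well controls, the luminescence data from CellTiter-Glo after 48 hr drug exposure were fitted across 11 concentrations. Reported metrics are area under the dose-response curve and its Z-transformed form.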

[8] = BET inhibitor-based combinations targeting novel dependencies in MECOM-rearranged (r) AML: HNT-34 cell line (AID 2202234); note: potency is the fitted concentration of half-maximal effect; nearly all actives have a fitted effect of over 35% in size
Summary of the method: as §2

[9] = BET inhibitor-based combinations targeting novel dependencies in MECOM-rearranged (r) AML: UCSD-AML1 cell line (AID 2202235); note: potency is the fitted concentration of half-maximal effect; nearly all actives have a fitted effect of over 40% in size
Summary of the method: as §2

[10] = BET inhibitor-based combinations targeting novel dependencies in MECOM-rearranged (r) AML: AML-191 cell line (AID 2202236; note: potency is the fitted concentration of half-maximal effect; nearly all actives have a fitted effect of over 35% in size)
Summary of the method: as §1

[11] = BET inhibitor-based combinations targeting novel dependencies in MECOM-rearranged (r) AML: AML-194 cell line (AID 2202237; note: nearly all actives have a fitted effect of over 40% in size; note: potency is the fitted concentration of half-maximal effect)
Summary of the method: as §1

[12] = target: Aldehyde dehydrogenase, mitochondrial (Homo sapiens) (UniProt P05091); experiment: qHTS for Inhibitors of the Aldehyde Dehydrogenase Family (ALDH2) Primary screen (AID 2061308);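 note: plate controls were vehicle for no effect and reference inhibitor for full effect; nearly all actives have a fitted effect of over 55% in size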
[13] = target: Retinaldehyde dehydrogenase 3 (Homo sapiens) (UniProt P47895); experiment: qHTS for Inhibitors of the Aldehyde Dehydrogenase Family (ALDH1A3) Primary screen (AID 2061315);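 note: plate controls were DMSO vehicle for no effect and reference inhibitor for full effect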

Chain of Cellular tumor antigen p53 (Homo sapiens) (P04637 whole entry, looked up): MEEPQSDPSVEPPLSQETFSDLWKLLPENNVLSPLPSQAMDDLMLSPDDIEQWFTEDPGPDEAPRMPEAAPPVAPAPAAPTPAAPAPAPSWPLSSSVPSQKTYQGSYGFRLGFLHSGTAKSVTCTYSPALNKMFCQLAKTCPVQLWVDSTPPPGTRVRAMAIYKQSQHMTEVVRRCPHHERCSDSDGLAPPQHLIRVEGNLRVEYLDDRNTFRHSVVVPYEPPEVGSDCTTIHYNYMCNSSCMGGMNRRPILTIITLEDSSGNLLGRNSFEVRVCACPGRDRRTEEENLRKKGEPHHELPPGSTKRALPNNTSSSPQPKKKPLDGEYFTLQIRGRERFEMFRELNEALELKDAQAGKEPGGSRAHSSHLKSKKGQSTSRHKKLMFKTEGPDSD

In the case of `CC[C@H]1CN2CCc3cc(OC)c(OC)cc3[C@@H]2C[C@@H]1C[C@H]1NCCc2cc(OC)c(OC)cc21`, the Potency [1] is reported as 0.617 µM (active), the activation [1] is reported as 20.5% and the Potency [2] is reported as 0.151 µM (active). For the same molecule, the Potency [3] was “inactive”, the Potency [4] was “inactive” and the Potency [5] was 0.372 µM (active). The Potency [6] was 0.468 µM (active), the Potency [7] was 0.235 µM (active) and the Potency [8] was 0.332 µM (active). For the same molecule, the Potency [9] was 0.372 µM (active), the Potency [10] was 0.417 µM (active) and the Potency [11] was 0.372 µM (active).

Molecule `COC(=O)c1cc(Cl)ccc1OC` has an activation [1] of 2.51%.

With `Oc1ccc(-c2nc(-c3ccc(F)cc3)c(-c3ccncc3)[nH]2)cc1` the Potency [1] was 38.5 µM (active), the activation [1] was 9.98% and -12.3% and the Potency [2] was “inactive”. For the same molecule, the Potency [3] was “inactive”, the Potency [4] was “inactive” and the Potency [7] was 18.6 µM (active).

`C[C@H](N)[C@H](O)c1cccc(O)c1` showed an activation [1] of -7.53%.

In the case of `CNCC[C@H](Oc1cccc2ccccc12)c1cccs1`, the Potency [1] is reported as 17.4 µM (active) and the activation [1] is reported as 8.04%.

With `CCOCCOC(=O)/C=C/c1ccc(OC)cc1` the activation [1] was -3.95%.

Work on `COc1ccccc1OC(=O)Oc1ccccc1OC` yielded an activation [1] of 6.69%.

In the case of `COc1ccnc2[nH]cc(C(=O)C(=O)N3CCN(C(=O)c4ccccc4)C[C@@H]3C)c12`, the activation [1] is reported as 3.59%.

With `Nc1nc(NCCNc2ncc(-n3ccnc3)c(-c3ccc(Cl)cc3Cl)n2)ccc1[N+](=O)[O-]` the Potency [1] was 8.49 µM (active), the activation [1] was -14% and the Potency [12] was “inactive”. The Potency [13] was “inactive”, the viability [5] was 116% and the Potency [6] was “inactive”. For the same molecule, the Potency [7] was 8.33 µM (active), the Potency [8] was 4.17 µM (active) and the Potency [11] was “inactive”.

For `Cc1cc(Nc2ncc(Cl)c(Nc3ccccc3S(=O)(=O)C(C)C)n2)c(OC(C)C)cc1C1CCNCC1`, the Potency [1] was 7.57 µM (active), the activation [1] was 21.6% and the Potency [12] was “inactive”. The Potency [13] was “inactive”, the Potency [5] was 23.5 µM (active) and the Potency [6] was 9.34 µM (active). For the same molecule, the Potency [7] was 4.68 µM (active), the Potency [8] was 6.61 µM (active) and the Potency [9] was 10.5 µM (active). The Potency [10] was 16.6 µM (active).
